# PubChem BioAssay
# Several values for one entry are separate records, joined by “and”; a condition that tells them apart may be missing. Equal values may be shown once. Inconclusive results are not listed. More than one record can exist for a structure, and the calls need not agree. Activity calls are given as the source filed them. Rule as the data show it, unless noted: active = fluorescence slope change above about 50%; inconclusive = mostly about 31% to 49%; inactive = weaker than that.
# Experiments:
# [1] = growth inhibition, single agents and combos, CRL2098, cell-based, BGB or cisplatin IC20 combos, synergistic combos for chromothripsis tumors (AID 1671454; in the data active = inhibition above about 80%;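 also: cells exposed for 96 h before readout; 0% = vehicle DMSO and 100% = killing by high DMSO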); details: CRL2098 osteosarcoma cells, drug combinations, stronger effect = higher value
# [2] = growth inhibition, single agents and combos, HD-MB03, cell-based, BGB or cisplatin IC20 combos, synergistic combos for chromothripsis tumors (AID 1671455; in the data active = inhibition above about 83%;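 also: 0% = vehicle DMSO and 100% = high DMSO as cytotoxic control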); details: HD-MB03 medulloblastoma cells, stronger effect = higher value
# [3] = growth inhibition, single agents and combos, UWB1.289, cell-based, BGB or cisplatin combos, synergistic combos for chromothripsis tumors (AID 1671456; in the data active = inhibition above about 80%;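 also: cells exposed to compound for four days; 0% = vehicle DMSO and 100% = killing by high DMSO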); details: UWB1.289 ovarian carcinoma cells, stronger effect = higher value
# [4] = growth inhibition, single agents and combos, LFS_MB_2R, cell-based, cisplatin combos, synergistic combos for chromothripsis tumors (AID 1671457; in the data active = inhibition above about 80%;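 also: cells exposed to compound for four days before readout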); details: LFS_MB_2R medulloblastoma cells, stronger effect = higher value
# [5] = growth inhibition, MDA-MB-436, cell-based, BGB or cisplatin combos, synergistic combos for chromothripsis tumors (AID 1671458; call rule not given here;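 also: cells exposed for 96 hours; 0% = vehicle DMSO and 100% = killing by high DMSO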); details: MDA-MB-436 breast carcinoma growth inhibition, drug combinations, stronger effect = higher value
# [6] = UWB1.289_BRCA1 ovarian cancer growth, cell-based, BGB or cisplatin combinations (AID 1671459; in the data active = inhibition above about 80%); details: UWB1.289 BRCA1 ovarian carcinoma, drug combinations, stronger effect = higher value
# [7] = drug combination toxicity in non-malignant astrocytes – cell-based, BGB or cisplatin IC20 combos, cytotoxicity control for chromothriptic childhood tumor combination screen (AID 1671460; in the data active = inhibition above about 80%;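 also: cells exposed to compounds for 96 hours before viability readout; 0% = vehicle and 100% = killing control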); details: Human astrocytes, viability inhibition, drug combinations, at 0.5 µM, stronger effect = higher value
# [8] = BT084 cell growth, single and combined drugs, ICGC_MB145, cisplatin and BGB IC40 combos (AID 1671461; in the data active = inhibition above about 80%;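 also: cells exposed to drugs for 96 hours; 0% = vehicle DMSO and 100% = high DMSO full killing control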); details: BT084 medulloblastoma cells, drug combinations, stronger effect = higher value
# [9] = RCMB18 cell growth, single agent and combined, cisplatin and BGB IC40 combos (AID 1671462; in the data active = inhibition above about 80%;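 also: cells exposed to compound for four days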); details: RCMB18 medulloblastoma cells, stronger effect = higher value
# [10] = CRL1545 cell growth, single agent and combined, cisplatin and BGB IC20 combos (AID 1671464; in the data active = inhibition above about 80%;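 also: cells exposed to compound for 96 hours before readout; 0% = vehicle DMSO and 100% = high DMSO killing control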); details: CRL1545 osteosarcoma cells, stronger effect = higher value
# [11] = target: ATP-dependent translocase ABCB1 (Homo sapiens) (UniProt P08183); assay: P-glycoprotein substrate transport blockade – cell-based (AID 377); details: MDR1-expressing cells, fluorescent substrate accumulation slope; stronger effect = higher value; concentration not given here
# ATP-dependent translocase ABCB1 (Homo sapiens), sequence (P08183 whole entry, looked up): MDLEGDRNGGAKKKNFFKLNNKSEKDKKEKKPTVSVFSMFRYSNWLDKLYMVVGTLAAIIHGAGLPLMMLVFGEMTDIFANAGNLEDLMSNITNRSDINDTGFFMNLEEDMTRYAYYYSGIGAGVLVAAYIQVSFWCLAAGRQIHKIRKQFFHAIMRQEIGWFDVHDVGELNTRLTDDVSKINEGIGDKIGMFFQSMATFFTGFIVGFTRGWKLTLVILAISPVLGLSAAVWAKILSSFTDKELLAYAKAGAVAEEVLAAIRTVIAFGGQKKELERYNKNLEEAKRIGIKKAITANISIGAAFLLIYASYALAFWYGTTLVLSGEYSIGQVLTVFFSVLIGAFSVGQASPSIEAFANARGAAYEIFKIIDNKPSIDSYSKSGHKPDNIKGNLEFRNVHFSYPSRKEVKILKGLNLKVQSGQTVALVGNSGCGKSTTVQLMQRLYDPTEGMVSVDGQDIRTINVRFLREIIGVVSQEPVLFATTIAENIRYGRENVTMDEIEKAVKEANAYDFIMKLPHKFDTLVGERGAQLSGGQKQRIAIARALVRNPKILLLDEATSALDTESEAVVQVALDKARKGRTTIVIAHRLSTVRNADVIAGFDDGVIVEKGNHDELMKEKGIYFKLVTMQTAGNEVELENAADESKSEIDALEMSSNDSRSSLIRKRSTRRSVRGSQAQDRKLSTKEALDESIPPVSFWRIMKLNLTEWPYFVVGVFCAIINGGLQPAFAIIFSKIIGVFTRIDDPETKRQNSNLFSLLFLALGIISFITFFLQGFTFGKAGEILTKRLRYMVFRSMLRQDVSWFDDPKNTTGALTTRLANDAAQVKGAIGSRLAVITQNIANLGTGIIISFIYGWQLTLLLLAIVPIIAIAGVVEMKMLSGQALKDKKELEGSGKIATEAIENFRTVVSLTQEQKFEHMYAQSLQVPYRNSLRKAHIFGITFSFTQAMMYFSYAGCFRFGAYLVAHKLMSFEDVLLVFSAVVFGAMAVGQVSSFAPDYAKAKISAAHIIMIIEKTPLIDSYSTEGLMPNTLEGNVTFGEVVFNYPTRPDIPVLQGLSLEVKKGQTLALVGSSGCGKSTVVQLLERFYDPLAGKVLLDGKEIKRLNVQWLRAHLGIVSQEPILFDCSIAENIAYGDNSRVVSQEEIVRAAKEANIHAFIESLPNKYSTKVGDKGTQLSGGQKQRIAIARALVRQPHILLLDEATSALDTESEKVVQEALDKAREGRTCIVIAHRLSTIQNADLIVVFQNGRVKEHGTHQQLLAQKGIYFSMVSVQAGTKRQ
# [12] = compounds altering viability of human ES cells (AID 493140; call rule not given here;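 also: cells exposed to compounds for four days before counting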); details: human embryonic stem cell survival screen; stronger effect = higher value
# [13] = P. berghei load reduction in hepatocytes – cell-based, HepG2, luciferase luminescence, HepG2 viability, primary screen (AID 624349; in the data active = parasite load remaining mostly below about 12%, no sharp cut-off; inactive = mostly above about 10%;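 also: 100% = mean of DMSO negative control wells on the same plate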); details: P. berghei liver stage in HepG2, luciferase luminescence, concentration not given here; parasite load remaining: stronger effect = lower value; viability: measured here: HepG2 viability without parasites
# [14] = compounds altering circadian rhythm period length – cell-based, LOPAC library, luminescence reporter (AID 2774; call rule not given here;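 also: values are relative to mean of DMSO wells on each plate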); details: circadian reporter cells, at 7 µM, actives lie on both sides
# [15] = system: Hepatitis C virus NS3 helicase; assay: blockers of NS3h binding to ssDNA – biochemical, fluorescence polarization, LOPAC1280 library, primary screen (AID 687035; in the data active = inhibition above about 37%); details: Purified HCV NS3 helicase, Cy5-dT15 ssDNA binding fluorescence polarization; stronger effect = higher value; concentration not given here
# [16] = compounds altering Cy5-DNA-NS3h complex signal – biochemical, LOPAC1280, artefact control for HCV NS3 helicase inhibitor project (AID 687037; call rule not given here); details: Cy5-DNA-NS3h complex fluorescence interference counterscreen
# [17] = measured here: combination with cisplatin, at 0.5 µM
compound,measurement,setting,value
CCC1(O)C(=O)OCc2c1cc1n(c2=O)Cc2cc3ccccc3nc2-1 (configuration not stated),inhibition,[1]; at 0.5 µM,61.8% (inactive) and 62.7% (inactive)
same,inhibition,"[1]; measured here: combination with BGB at IC20, at 0.5 µM",62.5% and 76.9%
same,inhibition,"[1]; measured here: combination with cisplatin at IC20, at 0.5 µM",58% and 56.3%
same,inhibition,[2]; at 0.5 µM,97.5% (active) and 99.2% (active)
same,inhibition,"[2]; measured here: combo with BGB at IC20, at 0.5 µM",96.5% and 99.2%
same,inhibition,"[2]; measured here: combo with cisplatin at IC20, at 0.5 µM",97.2% and 99.2%
same,inhibition,[3]; at 0.5 µM,66.6% (inactive) and 83.3% (active)
same,inhibition,"[3]; measured here: inhibition with BGB combination, at 0.05 µM",12.6% and 11.7%
same,inhibition,"[3]; measured here: inhibition with cisplatin combination, at 0.05 µM",11.3% and 20.8%
same,inhibition,[4]; at 0.5 µM,7.34% (inactive) and -4.41% (inactive)
same,inhibition,[4]; [17],19% and 21%
same,inhibition,"[4]; measured here: combination with cisplatin, at 5 µM",76.3% and 69.2%
same,inhibition,[5]; at 0.5 µM,54.1% (inactive) and 72% (inactive)
same,inhibition,"[5]; measured here: BGB combination, at 0.5 µM",51.4% and 63.7%
same,inhibition,"[5]; measured here: BGB combination, at 5 µM",74.8% and 70.3%
same,inhibition,"[5]; measured here: cisplatin combination, at 0.5 µM",45.3% and 73.5%
same,inhibition,"[5]; measured here: cisplatin combination, at 5 µM",82.3% and 82.8%
same,inhibition,"[6]; BGB combination, concentration series, at 5 µM",99.4% and 98.3%
same,inhibition,[6]; at 0.5 µM,67.6% (inactive) and 90.7% (active)
same,inhibition,"[6]; cisplatin combination, concentration series, at 5 µM",118% and 106%
same,inhibition,[7],60.8% (inactive) and 77.6% (inactive)
same,inhibition,[7]; measured here: combo with BGB IC20,60.1% and 81.6%
same,inhibition,[7]; measured here: combo with cisplatin IC20,47.8% and 70.6%
same,inhibition,[8]; at 0.5 µM,14.3% (inactive) and 17% (inactive)
same,inhibition,"[8]; cisplatin combination, at 0.5 µM",23.6% and 35.1%
same,inhibition,"[8]; cisplatin combination, at 5 µM",44.9% and 40.2%
same,inhibition,"[8]; measured here: BGB IC40 combination 0.05 uM, at 0.05 µM",23.9% and 38.2%
same,inhibition,"[8]; single agent, at 5 µM",-2.08% and -14.2%
same,inhibition,[9]; at 0.5 µM,7.46% (inactive) and 14.2% (inactive)
same,inhibition,"[9]; cisplatin combo, at 5 µM",72.3% and 80.4%
same,inhibition,"[9]; measured here: BGB IC40 combination, at 0.05 µM",5.45% and -12%
same,inhibition,[9]; [17],49.2% and 53.3%
same,inhibition,"[9]; single agent, at 5 µM",23.3% and 47.8%
same,inhibition,[10]; at 0.5 µM,54% (inactive) and 96.2% (active)
same,inhibition,"[10]; measured here: with BGB IC20 combination, at 0.5 µM",77.9% and 98.4%
same,inhibition,"[10]; measured here: with cisplatin IC20 combination, at 0.5 µM",42.1% and 95.1%
same,inhibition,"[10]; single agent, at 0.05 µM",32% and 28.6%
same,inhibition,"[10]; single agent, at 5 µM",99.8% and 99.9%
C=C[C@]12CN(C)C3C4COC(CC41)[C@]1(C(=O)Nc4ccccc41)[C@@H]32 (some centres not stated),fluorescence slope change,[11],13.5% (inactive)
same,survival,[12],4 (inactive)
CC[C@@H](C)C(=O)O[C@H]1[C@H](O)[C@H]2[C@@H](CN3C[C@@H](C)CC[C@H]3[C@@]2(C)O)C2C[C@]34O[C@@]5(O)[C@@H](OC(=O)C(C)(O)CC)CC[C@@]3(C)[C@@H]5[C@@H](OC(C)=O)[C@@H](OC(C)=O)[C@H]4[C@@]21O (some centres not stated),fluorescence slope change,[11],24.2% (inactive)
same,survival,[12],6.33 (inactive)
same,parasite load remaining,[13],72.4% (inactive)
same,viability,[13],77.1%
C=C(C)[C@@H]1[C@H]2OC(=O)[C@@H]1[C@]1(O)C[C@H]3O[C@]34C(=O)OC2[C@]14C (some centres not stated),fluorescence slope change,[11],18.3% (inactive)
same,survival,[12],4 (inactive)
CCOC(=O)NC1=C(N2CC2)C(=O)C(NC(=O)OCC)=C(N2CC2)C1=O,fluorescence slope change,[11],17.2% (inactive)
CC[C@H](CO)NC(=O)[C@@H]1C=C2c3cccc4[nH]cc(c34)C[C@H]2N(C)C1,fluorescence slope change,[11],0.6% (inactive)
same,parasite load remaining,[13],67.8% (inactive)
same,viability,[13],73.1%
CCC1C2CC3[C@@H]4N(C)c5ccccc5[C@]45CC(C2[C@H]5O)N3[C@@H]1O (some centres not stated),fluorescence slope change,[11],67.5% (active)
same,survival,[12],5.33 (inactive)
same,parasite load remaining,[13],65.3% (inactive)
same,viability,[13],70.7%
C=C[C@@H]1CN2CCC1C[C@@H]2[C@@H](O)c1ccnc2ccccc12 (some centres not stated),fluorescence slope change,[11],13.4% (inactive)
C=C(C(=O)OC1CC2[C@@H]3O[C@@H]3[C@@H](C1)N2C)c1ccccc1 (some centres not stated),fluorescence slope change,[11],4.6% (inactive)
CC(=O)O[C@@H]1CC(O[C@@H]2C(C)OC(O[C@@H]3C(C)OC(OC4CCC5(C)C(CCC6C5CC(O)C5(C)C(C7=CC(=O)OC7)CCC65O)C4)C[C@H]3O)C[C@H]2O)OC(C)[C@H]1OC1OC(CO)[C@@H](O)[C@@H](O)[C@@H]1O (some centres not stated),fluorescence slope change,[11],3% (inactive)
CCN1C[C@]2(COC)CC[C@H](O)C34C5C[C@@H]6C(OC)C[C@@](O)(C5[C@H]6OC(C)=O)[C@@H](CC32)[C@@H]14 (some centres not stated),survival,[12],21.1 (inactive)
CCCn1c(C)c(C(=O)c2ccc3ccccc3c2)c2ccccc21,period change,[14],-0.02 h (inactive)
same,inhibition,[15],-4% (inactive)
same,fluorescence ratio (interference),[16],1 (inactive)
CC(=O)OC(C)C(C)C(=O)OC[C@]12C(C)[C@H]3O[C@@H]1C[C@]1(C)C(=CCC4[C@@]5(C)CCC(OC6O[C@H](C(=O)O)[C@H](O[C@H]7O[C@@H](CO)[C@@H](O)[C@@H](O)[C@@H]7O)[C@H](O)[C@H]6O[C@@H]6OO[C@@H](O)[C@H](O)[C@@H]6O)[C@](C)(CO)C5CC[C@]41C)[C@@H]2CC3(C)C (some centres not stated),survival,[12],2.17 (inactive)
CN1[C@@H](C[C@@H](O)c2ccccc2)CCC[C@H]1C[C@H](O)c1ccccc1,fluorescence slope change,[11],85.7% (active)
CN1CCC2=C[C@@H](O)C3OC(=O)c4cc5c(cc4C3[C@H]21)OCO5 (some centres not stated),fluorescence slope change,[11],1.8% (inactive)
same,survival,[12],6.42 (inactive)
COc1cc2c(cc1O)C1Cc3ccc(OC)c(O)c3CN1CC2 (configuration not stated),fluorescence slope change,[11],144% (active)
same,survival,[12],1.58 (inactive)
same,parasite load remaining,[13],63.3% (inactive)
same,viability,[13],69.6%
CCN1C[C@]2(C)CC[C@H](O)C34C5C[C@H]6C(O)C5[C@](O)(C[C@@H]6OC)C(CC32)[C@@H]14 (some centres not stated),fluorescence slope change,[11],-10.1% (inactive)
same,survival,[12],6.75 (inactive)
CO[C@@H]1C=C2CCN(C)[C@@H]2C2c3cc4c(cc3C(=O)OC21)OCO4 (some centres not stated),fluorescence slope change,[11],12.6% (inactive)
same,survival,[12],4.75 (inactive)
CN(CC(=O)O)/C(N)=N/P(=O)(O)O,fluorescence slope change,[11],63.4% (active)
CCN1C[C@]2(COC)CC[C@H](O)[C@@]34C5C[C@H]6C(OC)C5[C@](O)(C[C@H]6OC)C(O)(C(OC)C23)[C@@H]14 (some centres not stated),fluorescence slope change,[11],-9.9% (inactive)
same,survival,[12],4 (inactive)
CN1[C@@H]2CCC[C@H]1CC(=O)C2,fluorescence slope change,[11],53.5% (active)
NCC1OC(OC2C(N)CC(N)C(O)C2O)C(N)C(O)C1O (configuration not stated),fluorescence slope change,[11],14.1% (inactive)
C#C[C@]1(O)CCC2C3CCC4=CC(=O)CC[C@]4(C)C3CC[C@@]21C (some centres not stated),fluorescence slope change,[11],63.9% (active)
same,survival,[12],10.7 (inactive)
same,parasite load remaining,[13],97.8% (inactive)
same,viability,[13],86.3%
